High-throughput results from PubChem.
A selection: hits, their analogues and other compounds. The true share with any hit is near 3.8%.
Nrf2 block – Nrf2 pathway inhibition; AID 504444; A549 ARE-Fluc reporter, luciferase luminescence, 18-24 h; Potency, µM (highest dose often 46 µM), usual class: inhibitors; 360,000 compounds, 2.1% hits; note: nearly all actives have a fitted effect of over 60% in size
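A549 ARE_Fluc cells (5000/well, 5% FBS OPTI-MEM) pre-incubated 2 h, then treated with compounds 18-24 h at 37C/5% CO2 in concentration-response. CellTiter-Fluor viability read first; BugLite luciferase luminescence after 15 min at room temperature gives Nrf2 activity.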
ELG1 DNA repair – blocks ELG1-dependent DNA repair in HEK293T cells | HEK293T ELG1-luciferase reporter, luminescence, 16 h; DNA damage induced by 5-fluorouridine | Potency, µM (highest dose often 46.1 µM), hits mostly inhibitors | 330,000 compounds, 2.3% hits; note: nearly all actives have a fitted effect of over 55% in size
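Overnight (16 hr) co-exposure of 2,000 cells/well to 5-fluorouridine and compound at 37 °C preceded detection. Luciferase was quantified via ONE-Glo luminescence; loss of signal denotes inhibition.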
Nrf2 ARE act – activates Nrf2 signaling. AREc32 ARE-luciferase reporter (MCF7-derived line), luminescence, 24 h. Potency, µM (series often up to 46.1 µM), actives largely listed as activators. 410,000 compounds, 0.31% hits; note: nearly all actives have a fitted effect of over 65% in size
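ARE-driven firefly luciferase activity in AREc32 cells measured after a 24 hr compound exposure at 37 deg C, using Steady-Glo reagent and a 30 min room-temperature hold.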
mIDH1 inhibitor – inhibitors of human mutant IDH1 R132H | O75874 | IDH1-R132H enzyme, NADPH consumption, diaphorase/resazurin fluorescence | Potency, µM (series often up to 76.6 µM), actives largely listed as inhibitors | 390,000 compounds, 0.093% hits | AID 602179; note: nearly all actives have a fitted effect of over 65% in size
Target sequence (O75874 whole entry R132H, stated change not applied): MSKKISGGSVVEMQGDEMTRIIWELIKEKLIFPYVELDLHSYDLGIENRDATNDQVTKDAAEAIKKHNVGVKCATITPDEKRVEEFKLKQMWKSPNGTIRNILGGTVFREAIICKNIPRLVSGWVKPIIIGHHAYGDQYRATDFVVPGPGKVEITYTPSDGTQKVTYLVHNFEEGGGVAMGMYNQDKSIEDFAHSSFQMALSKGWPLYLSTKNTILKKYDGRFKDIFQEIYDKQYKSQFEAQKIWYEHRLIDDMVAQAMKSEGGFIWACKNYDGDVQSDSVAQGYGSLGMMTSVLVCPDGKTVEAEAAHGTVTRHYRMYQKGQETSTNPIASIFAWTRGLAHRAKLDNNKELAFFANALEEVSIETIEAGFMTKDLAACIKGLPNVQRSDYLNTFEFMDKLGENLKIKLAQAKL
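IDH1-R132H (0.5 ug/mL) preincubated 30 min with compound, then NADPH (0.016 mM) and alpha-KG (2 mM) added; 80 min at RT, pH 7.5. Remaining NADPH coupled via diaphorase/resazurin to fluorescence (540/590 nm); concentration-response curves normalized to no-enzyme control.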
A549 viability – kills or reduces viability of A549 cells in Nrf2 counter-screen. A549 ARE-Fluc cells, CellTiter-Fluor viability, 18-24 h. 390,000 compounds, 0.16% hits. Potency, µM (highest dose often 46 µM), most hits filed as inhibitors
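Cytotoxicity counterscreen: CellTiter-Fluor fluorescence was measured in A549 ARE_Fluc cells after 18-24 h of compound exposure in a concentration series. The subsequent BugLite luminescent read reports ARE-luciferase activity.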
Large screens that a line does not name were inactive. Calls come from the whole dose curve; as a rule, active = well fitted curve in the direction sought with a large enough effect; inconclusive = small, poorly fitted or top-dose-only effect, or another doubt; inactive = no such curve, though single readings can be large; an effect the other way counts as inactive or inconclusive.

Cc1ccc(C(=O)NCC(c2ccc3c(c2)OCO3)N2CCOCC2)cc1 (stereo not drawn)	none (no result: Nrf2 block, ELG1 DNA repair)
CCCCOc1ccc(C(=O)NNC(=O)c2cnccn2)cc1OC	Nrf2 block 10µM, ELG1 DNA repair inconclusive
Cc1ccc(Cl)cc1NC(=O)CN1C(=O)C(C)(C)c2cc(S(=O)(=O)N3CCCCC3)ccc21	A549 viability inconclusive (no result: Nrf2 block, ELG1 DNA repair)
c1ccc(N/N=C2\CCCc3ccccc32)nc1	Nrf2 ARE act inconclusive
CCOC(=O)C1=C(C)NC(C)=C(C(=O)OCC)C1C(=O)OCC(=O)NCc1ccccc1OC	ELG1 DNA repair 12µM
Cc1ncoc1C(=O)NC1CCCc2c1cnn2-c1cc(F)cc(F)c1 (stereo not drawn)	none (no result: Nrf2 block, ELG1 DNA repair, A549 viability)
S=C(NCC1CCCO1)NC1CCCCC1 (stereo not drawn)	none
CC(C(=O)NCCS(=O)(=O)c1ccc(Cl)cc1)S(=O)(=O)c1ccccc1 (stereo not drawn)	none
CC(=O)c1ccc(NS(=O)(=O)c2cccc(C(=O)Nc3ccccc3C(=O)O)c2)cc1	Nrf2 block inconclusive, A549 viability inconclusive
CCN(CC)c1ccc2nc3ccccc3[n+](CC)c2c1	Nrf2 block 9.2µM, ELG1 DNA repair 3.66µM, A549 viability 8.2µM
Cc1ccc(Cl)cc1NC(=O)c1ccc(-c2nc(CSc3ccccc3)c(C)o2)cc1	Nrf2 block 13µM (no result: ELG1 DNA repair)
CC1CCN(S(=O)(=O)c2cccc(C(=O)NCC3CCCO3)c2)CC1 (stereo not drawn)	Nrf2 block 13µM
Cc1c(C(=O)N2CCCCC2C)sc2ncnc(N3CCc4ccccc4C3)c12 (stereo not drawn)	ELG1 DNA repair 21µM
COc1ccc(Nc2c3c(nc4c(-c5ccccc5)c(C)nn24)CCC3)cc1	ELG1 DNA repair 15µM
Cc1cc2c([nH]c3ccccc32)c2c1OC(C)(C)C=C2	Nrf2 block inconclusive, ELG1 DNA repair inconclusive
c1nc(NCCCN2CCCCC2)c2cc(-c3ccc4c(c3)OCO4)ccc2n1	none (no result: ELG1 DNA repair, Nrf2 ARE act, mIDH1 inhibitor)
Cc1[nH]c(=O)c(C(=O)/C=C/c2ccccc2F)c2c1CCCC2	ELG1 DNA repair 15µM, Nrf2 ARE act inconclusive, A549 viability inconclusive (no result: Nrf2 block)
Cc1cc(C)c(Cn2c(=O)n(CCCC(=O)NCc3ccc4c(c3)OCO4)c(=O)c3sccc32)c(C)c1	none (no result: ELG1 DNA repair)
CCOc1ccc(S(=O)(=O)N(CC(=O)NCCSc2ccccc2)c2ccccc2)cc1	none (no result: ELG1 DNA repair)
CCC(C)Nc1ccc(NC(C)CC)cc1 (stereo not drawn)	Nrf2 block 0.0731µM, ELG1 DNA repair inconclusive, A549 viability 0.146µM
CN(C)c1ccc(C=c2c3ccccc3n3c2c2ccccc2[n+]3C)cc1	Nrf2 block 8.2µM, mIDH1 inhibitor 46µM, A549 viability inconclusive (no result: ELG1 DNA repair)
Cc1nn2c(NCCN3CCOCC3)c3c(nc2c1-c1ccccc1)CCCC3	ELG1 DNA repair 16µM
COc1ccc(Cn2c(=O)c3c(nc(NCCO)n3C)n(C)c2=O)cc1	none
O=C(O)/C=C/c1ccc([N+](=O)[O-])o1	Nrf2 block inconclusive, ELG1 DNA repair inconclusive, Nrf2 ARE act inconclusive
CCN1CCCC1CNC(=O)c1cn(C)c2ccc(S(=O)(=O)N3CCCCCC3)cc2c1=O (stereo not drawn)	none
Cn1c(NCc2ccccc2)nc2c1c(=O)n(Cc1ccc(Br)cc1)c(=O)n2C	Nrf2 block 15µM, ELG1 DNA repair 21µM
CCn1cc(C(=O)NCC2CCCO2)c(=O)c2cc(S(=O)(=O)N(C)C3CCCCC3)ccc21 (stereo not drawn)	Nrf2 block inconclusive, ELG1 DNA repair 16µM
CC(C)(C)c1ccc(C(=O)Nc2cccc([N+](=O)[O-])c2)cc1	Nrf2 block inconclusive, ELG1 DNA repair inconclusive
Cc1ccccc1NC(=O)c1sc2nc(-c3ccncc3)ccc2c1N	Nrf2 block 25.9µM (no result: ELG1 DNA repair)
C=CCc1ccccc1OCc1nc2ccc(C)cc2[nH]1	Nrf2 block inconclusive (no result: ELG1 DNA repair, mIDH1 inhibitor)
Cn1c(SCc2nc3ccccc3s2)nnc1-c1cccs1	Nrf2 block inconclusive, ELG1 DNA repair inconclusive
Cc1cc(C)cc(NC(=O)c2ccc(S(=O)(=O)NCc3cccnc3)cc2)c1	ELG1 DNA repair inconclusive
CCCCN(C(=O)CCC(=O)Nc1cc(C)on1)C(C(=O)NC1CCCC1)c1ccc(F)cc1 (stereo not drawn)	none
COc1ccc(NC(=S)NCc2ccccc2Cl)c(OC)c1	Nrf2 block 23µM, ELG1 DNA repair inconclusive
O=C(NCCO)c1cccc(Nc2nc(-c3ccccc3)c3cc(Cl)ccc3n2)c1	Nrf2 block 15µM, ELG1 DNA repair inconclusive
NC(=O)C1CCN(c2csc3ccc(F)cc3c2=O)CC1	none (no result: Nrf2 block, ELG1 DNA repair)
CC(/C=N/NC(=O)c1cc(-c2ccncc2)nc2ccccc12)=C\c1ccco1	ELG1 DNA repair inconclusive, Nrf2 ARE act inconclusive, A549 viability 18.4µM
COc1ccc(NC(=O)c2cc(-c3cccs3)on2)c(OC)c1	Nrf2 ARE act 1.3µM
C/C(=C\c1ccccc1F)C(=O)c1c(C)cc(C)[nH]c1=O	none
COc1ccc(-c2nc(CCNC(=O)c3ccccc3)cs2)cc1OC	none (no result: Nrf2 block, ELG1 DNA repair)
CSc1ccc(C(=O)N2CCC(CCC(=O)NC3CC3)CC2)cc1	ELG1 DNA repair inconclusive
COC(=O)c1[nH]c2cccc(OC)c2c1NC(=O)CCN1CCN(c2cccc(Cl)c2)CC1	ELG1 DNA repair 18.4µM (no result: Nrf2 block, Nrf2 ARE act, mIDH1 inhibitor, A549 viability)
O=C(Nc1ccccc1)c1ccc(NCC2CCCO2)c(S(=O)(=O)N2CCOCC2)c1 (stereo not drawn)	ELG1 DNA repair 23µM
O=C(NCCc1csc(-c2ccccc2)n1)c1c(F)cccc1Cl	Nrf2 block inconclusive, ELG1 DNA repair 18µM
O=C(NCC1CCCO1)c1cccc(S(=O)(=O)N2CCCCC2)c1 (stereo not drawn)	none
C/C(=N/NC(=O)c1cccs1)c1ccco1	ELG1 DNA repair inconclusive, Nrf2 ARE act 12.6µM
CCOC(=O)c1c(NC(=O)c2cc3n(n2)C(C(F)(F)F)CC(c2cccs2)N3)sc(C)c1C (stereo not drawn)	ELG1 DNA repair inconclusive
CCc1cccc(NC(=O)Nc2csc3c2CCCC3)c1	none (no result: ELG1 DNA repair)
Cc1ccc(S(=O)(=O)N2CCC(C(=O)OCC(=O)N3CC(C)CC(C)C3)CC2)cc1C (stereo not drawn)	none
Cc1nn(C)c2c1c(C(F)(F)F)cc(=O)n2C(C)C(=O)NCCc1ccc(Cl)cc1 (stereo not drawn)	none (no result: ELG1 DNA repair)
Cc1ccccc1NC1=C/C(=N\S(=O)(=O)c2ccc(C(=O)O)cc2)c2ccccc2C1=O	ELG1 DNA repair 12µM
CC(=O)Nc1ccc(NC(=O)c2ccc(OCc3c(C)noc3C)cc2)cc1	none
